# Reference: ChEMBL document CHEMBL3988442, “University of Dundee, Small-Polar-MMV Screening Library” (2021)
# For some assays here: Results with a measured potency or affinity are listed apart.
# Tests used:
# Parameters in all cases: scale not given: direction of the effect not stated beside the values
# [1] = biological target: Protein translocase subunit SecA (Escherichia coli (strain K12)) (UniProt P10408); test: Assay to Identify E. coli SecA ATPase Inhibitors; format: functional; details: 30 µM
# Protein translocase subunit SecA (Escherichia coli (strain K12)), sequence (P10408 whole entry): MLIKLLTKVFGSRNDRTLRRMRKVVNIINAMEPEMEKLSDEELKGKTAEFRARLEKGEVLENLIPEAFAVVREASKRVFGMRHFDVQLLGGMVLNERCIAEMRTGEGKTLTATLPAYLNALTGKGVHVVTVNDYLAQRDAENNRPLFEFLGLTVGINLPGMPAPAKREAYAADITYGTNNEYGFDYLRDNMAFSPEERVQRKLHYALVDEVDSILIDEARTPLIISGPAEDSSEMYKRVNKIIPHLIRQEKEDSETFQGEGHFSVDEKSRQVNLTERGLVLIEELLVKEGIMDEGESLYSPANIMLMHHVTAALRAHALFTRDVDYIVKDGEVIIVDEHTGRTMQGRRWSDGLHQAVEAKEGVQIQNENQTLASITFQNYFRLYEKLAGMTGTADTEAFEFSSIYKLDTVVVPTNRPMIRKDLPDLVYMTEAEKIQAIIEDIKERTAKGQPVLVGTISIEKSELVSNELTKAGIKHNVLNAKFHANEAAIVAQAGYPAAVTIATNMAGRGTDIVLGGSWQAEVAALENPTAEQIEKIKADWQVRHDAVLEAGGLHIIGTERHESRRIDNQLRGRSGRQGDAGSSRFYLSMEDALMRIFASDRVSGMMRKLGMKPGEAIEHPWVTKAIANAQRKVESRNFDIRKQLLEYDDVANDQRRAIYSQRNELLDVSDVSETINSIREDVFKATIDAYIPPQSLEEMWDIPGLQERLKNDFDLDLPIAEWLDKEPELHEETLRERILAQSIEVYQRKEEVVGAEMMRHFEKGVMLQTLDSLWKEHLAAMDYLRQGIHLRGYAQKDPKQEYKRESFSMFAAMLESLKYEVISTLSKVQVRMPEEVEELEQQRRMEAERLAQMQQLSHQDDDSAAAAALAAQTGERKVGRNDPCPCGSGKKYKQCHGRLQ
# [2] = biological target: T1, Ubiquitin-activating enzyme e1, putative (Leishmania donovani (strain BPK282A1)) (UniProt E9BSI1); test: Leishmania donovani Ubiquitin Activating Enzyme (LdE1); format: functional; details: 30 µM
# T1 sequence (whole entry): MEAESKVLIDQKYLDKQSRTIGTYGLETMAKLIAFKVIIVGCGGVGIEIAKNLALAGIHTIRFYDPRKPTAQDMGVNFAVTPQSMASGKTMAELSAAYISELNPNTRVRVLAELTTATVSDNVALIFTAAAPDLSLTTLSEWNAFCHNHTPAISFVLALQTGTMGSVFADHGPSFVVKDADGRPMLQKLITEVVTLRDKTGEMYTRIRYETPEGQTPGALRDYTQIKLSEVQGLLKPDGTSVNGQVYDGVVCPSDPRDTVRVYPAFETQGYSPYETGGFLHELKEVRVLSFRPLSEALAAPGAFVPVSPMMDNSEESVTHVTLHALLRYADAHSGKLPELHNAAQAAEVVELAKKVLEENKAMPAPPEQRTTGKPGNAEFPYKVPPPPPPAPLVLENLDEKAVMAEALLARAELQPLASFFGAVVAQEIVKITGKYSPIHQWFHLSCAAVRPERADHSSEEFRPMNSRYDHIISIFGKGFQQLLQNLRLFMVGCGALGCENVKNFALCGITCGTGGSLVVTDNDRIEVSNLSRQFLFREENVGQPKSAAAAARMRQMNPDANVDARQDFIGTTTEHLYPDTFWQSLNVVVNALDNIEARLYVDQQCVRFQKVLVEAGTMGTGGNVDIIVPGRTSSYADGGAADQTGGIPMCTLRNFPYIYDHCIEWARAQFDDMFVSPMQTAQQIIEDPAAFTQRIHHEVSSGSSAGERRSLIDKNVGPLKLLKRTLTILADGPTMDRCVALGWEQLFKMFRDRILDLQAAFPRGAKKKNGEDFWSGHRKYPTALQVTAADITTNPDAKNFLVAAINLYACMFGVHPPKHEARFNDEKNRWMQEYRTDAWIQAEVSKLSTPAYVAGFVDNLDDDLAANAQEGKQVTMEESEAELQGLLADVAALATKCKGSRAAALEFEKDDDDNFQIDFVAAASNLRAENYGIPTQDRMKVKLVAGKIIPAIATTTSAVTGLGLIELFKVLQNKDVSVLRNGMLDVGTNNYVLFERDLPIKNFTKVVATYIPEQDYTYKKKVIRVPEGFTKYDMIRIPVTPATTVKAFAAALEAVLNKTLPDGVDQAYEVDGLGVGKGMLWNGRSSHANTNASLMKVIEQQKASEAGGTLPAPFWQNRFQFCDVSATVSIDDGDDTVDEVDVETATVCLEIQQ
# [3] = biological target: AMP-activated protein kinase, AMPK (Homo sapiens) (UniProt P54646+O43741+P54619+Q9UGJ0+Q9Y478+Q13131+Q9UGI9); test: AMP-dependent Kinase enzyme assay. An in vitro enzyme assay that detects ADP turnover that is directly proportional to AMPK activity. This uses naive AMPK that is activated during the assay with MK-8722; format: functional; details: 30 µM
# [4] = biological target: Sialic acid-binding Ig-like lectin 9 (Homo sapiens) (UniProt Q9Y336); test: Hs-Siglec9 ALPHAscreen SOP 20170721; details: 10 µM
# Sialic acid-binding Ig-like lectin 9 (Homo sapiens), sequence (Q9Y336 whole entry): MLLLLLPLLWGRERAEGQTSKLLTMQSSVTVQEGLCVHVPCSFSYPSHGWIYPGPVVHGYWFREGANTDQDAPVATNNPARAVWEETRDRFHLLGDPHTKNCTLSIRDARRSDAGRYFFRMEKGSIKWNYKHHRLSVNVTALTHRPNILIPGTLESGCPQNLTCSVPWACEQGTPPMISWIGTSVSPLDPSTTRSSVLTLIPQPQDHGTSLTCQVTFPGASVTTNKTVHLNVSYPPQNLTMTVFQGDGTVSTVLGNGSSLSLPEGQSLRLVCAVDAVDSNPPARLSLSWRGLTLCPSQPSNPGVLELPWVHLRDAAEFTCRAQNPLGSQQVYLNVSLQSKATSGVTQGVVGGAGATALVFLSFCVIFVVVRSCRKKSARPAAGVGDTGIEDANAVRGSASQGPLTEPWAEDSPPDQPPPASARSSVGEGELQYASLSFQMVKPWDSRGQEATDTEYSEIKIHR
# Trypanosoma cruzi = test: Trypanosoma cruzi phosphomannomutase and mannose-1-phosphate guanylyltransferase assay; format: functional; details: 10 µM
# [5] = biological target: T2, Arginase-2, mitochondrial (Homo sapiens) (UniProt P78540); test: in vitro enzyme assay to detect the production of urea directly proportional to the activity of Arginase II; format: functional; details: 33.3 µM; further: in the data most compounds retested in dose-response had high values
# T2 sequence (whole entry): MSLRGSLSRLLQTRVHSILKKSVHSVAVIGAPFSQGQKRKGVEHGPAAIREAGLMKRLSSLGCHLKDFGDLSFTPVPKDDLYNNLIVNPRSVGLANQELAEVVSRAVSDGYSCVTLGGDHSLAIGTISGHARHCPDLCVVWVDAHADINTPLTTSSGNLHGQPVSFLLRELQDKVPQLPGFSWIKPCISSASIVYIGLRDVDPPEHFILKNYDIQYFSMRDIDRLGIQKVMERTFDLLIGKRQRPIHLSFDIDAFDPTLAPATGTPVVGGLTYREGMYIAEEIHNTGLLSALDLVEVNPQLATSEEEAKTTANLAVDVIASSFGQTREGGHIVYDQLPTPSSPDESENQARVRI
# [6] = biological target: T3, Proteasome subunit beta (Trypanosoma cruzi) (UniProt O96673); test: Trypanosoma cruzi proteasome chymotrypsin-like activity (TcProtChymo) assay.; further: in the data most compounds retested in dose-response had high values; format: functional; details: 9.37 µM
# T3 sequence (whole entry): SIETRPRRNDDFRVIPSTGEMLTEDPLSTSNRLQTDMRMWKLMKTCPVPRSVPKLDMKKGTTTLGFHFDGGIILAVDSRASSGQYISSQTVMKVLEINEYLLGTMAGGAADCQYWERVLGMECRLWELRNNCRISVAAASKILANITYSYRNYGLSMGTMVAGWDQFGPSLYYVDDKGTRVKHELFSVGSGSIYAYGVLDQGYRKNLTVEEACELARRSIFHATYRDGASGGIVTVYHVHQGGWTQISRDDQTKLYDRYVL
# Homo sapiens = species: Homo sapiens; test: To identify inhibition of the IFN signalling (Jak-Stat) pathway via expression of an eGFP reporter gene under the control of an IFN-stimulated response element (ISRE) containing MxA promoter.; format: functional; details: 30 µM
# [7] = biological target: T4, Tyrosyl-tRNA synthetase, putative (Trypanosoma cruzi (strain CL Brener)) (UniProt Q4DSP6); test: Trypanosoma cruzi tyrosyl tRNA synthetase (TcYRS) _High Tyrosine SOP; format: functional; details: 30 µM; further: in the data most compounds retested in dose-response had high values
# T4 sequence (whole entry): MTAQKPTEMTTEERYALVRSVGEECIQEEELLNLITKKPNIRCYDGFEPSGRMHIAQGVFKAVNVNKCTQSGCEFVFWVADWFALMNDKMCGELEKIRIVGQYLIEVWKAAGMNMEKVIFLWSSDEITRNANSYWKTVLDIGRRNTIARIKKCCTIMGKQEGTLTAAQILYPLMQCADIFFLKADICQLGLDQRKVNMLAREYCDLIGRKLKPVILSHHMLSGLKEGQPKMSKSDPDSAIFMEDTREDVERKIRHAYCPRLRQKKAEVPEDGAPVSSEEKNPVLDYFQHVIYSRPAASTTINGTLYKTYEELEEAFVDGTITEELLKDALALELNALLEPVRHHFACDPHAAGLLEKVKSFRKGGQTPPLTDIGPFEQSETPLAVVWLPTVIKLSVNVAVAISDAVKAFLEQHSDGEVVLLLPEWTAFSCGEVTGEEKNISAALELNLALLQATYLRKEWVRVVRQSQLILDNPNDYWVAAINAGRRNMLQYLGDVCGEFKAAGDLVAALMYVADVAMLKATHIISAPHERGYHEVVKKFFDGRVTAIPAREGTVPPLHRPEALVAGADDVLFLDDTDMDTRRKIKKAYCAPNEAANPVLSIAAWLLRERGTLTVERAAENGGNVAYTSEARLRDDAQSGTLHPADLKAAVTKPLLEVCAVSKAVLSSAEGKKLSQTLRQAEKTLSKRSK
# [8] = biological target: T4, Tyrosyl-tRNA synthetase, putative (Trypanosoma cruzi (strain CL Brener)); test: Trypanosoma cruzi tyrosyl tRNA synthetase (TcYRS) SOP; format: functional; details: 30 µM
# [9] = biological target: Chromo domain-containing protein 1 (Saccharomyces cerevisiae (strain ATCC 204508 / S288c) (Baker's yeast)) (UniProt P32657); test: ScCHD-1 Enzyme Inhibition Assay; format: functional; details: 30 µM; further: in the data most compounds retested in dose-response had high values
# Chromo domain-containing protein 1 (Saccharomyces cerevisiae (strain ATCC 204508 / S288c) (Baker's yeast)), sequence (P32657 whole entry, the tested form may be a part): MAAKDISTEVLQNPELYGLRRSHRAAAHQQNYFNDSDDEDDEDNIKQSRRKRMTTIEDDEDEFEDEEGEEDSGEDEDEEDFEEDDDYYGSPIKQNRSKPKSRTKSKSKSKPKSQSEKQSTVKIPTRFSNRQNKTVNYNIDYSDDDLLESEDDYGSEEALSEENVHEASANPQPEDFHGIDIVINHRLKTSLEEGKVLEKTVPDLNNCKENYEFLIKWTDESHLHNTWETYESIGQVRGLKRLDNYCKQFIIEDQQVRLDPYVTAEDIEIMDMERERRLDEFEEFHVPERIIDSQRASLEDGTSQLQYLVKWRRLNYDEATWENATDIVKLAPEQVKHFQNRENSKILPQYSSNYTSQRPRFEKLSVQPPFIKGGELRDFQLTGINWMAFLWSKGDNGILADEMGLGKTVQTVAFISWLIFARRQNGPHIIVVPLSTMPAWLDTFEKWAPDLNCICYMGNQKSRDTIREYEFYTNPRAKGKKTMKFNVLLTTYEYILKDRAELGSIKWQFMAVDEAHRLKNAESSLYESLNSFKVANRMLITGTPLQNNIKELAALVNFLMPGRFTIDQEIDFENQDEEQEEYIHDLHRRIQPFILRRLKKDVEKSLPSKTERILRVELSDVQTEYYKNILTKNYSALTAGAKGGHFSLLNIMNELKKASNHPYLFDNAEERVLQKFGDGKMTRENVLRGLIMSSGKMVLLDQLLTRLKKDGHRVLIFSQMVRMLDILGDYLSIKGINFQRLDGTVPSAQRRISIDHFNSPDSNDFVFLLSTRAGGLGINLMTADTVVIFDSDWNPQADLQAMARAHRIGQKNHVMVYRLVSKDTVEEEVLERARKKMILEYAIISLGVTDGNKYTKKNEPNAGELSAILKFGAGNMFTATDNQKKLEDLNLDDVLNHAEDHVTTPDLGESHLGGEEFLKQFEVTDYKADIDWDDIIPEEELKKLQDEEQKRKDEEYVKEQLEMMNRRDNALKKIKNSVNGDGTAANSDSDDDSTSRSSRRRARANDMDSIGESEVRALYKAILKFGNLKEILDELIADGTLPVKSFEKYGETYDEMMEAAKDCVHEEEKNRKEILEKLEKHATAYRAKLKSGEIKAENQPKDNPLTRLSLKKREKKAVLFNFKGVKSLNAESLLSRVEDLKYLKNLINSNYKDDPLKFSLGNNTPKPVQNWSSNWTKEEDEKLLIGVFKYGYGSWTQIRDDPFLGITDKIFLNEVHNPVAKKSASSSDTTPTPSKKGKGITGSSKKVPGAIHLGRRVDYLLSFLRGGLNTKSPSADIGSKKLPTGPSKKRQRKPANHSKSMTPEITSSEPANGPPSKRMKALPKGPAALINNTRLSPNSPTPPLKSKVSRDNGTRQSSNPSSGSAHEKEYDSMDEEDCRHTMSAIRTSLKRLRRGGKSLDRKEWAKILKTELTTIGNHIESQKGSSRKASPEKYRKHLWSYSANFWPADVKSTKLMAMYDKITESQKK
SMILES,Percent Effect [1] [%],Percent Effect [2] [%],Percent Effect [3] [%],Percent Effect [4] [%],Percent Effect (Trypanosoma cruzi) [%],Percent Effect [5] [%],Percent Effect [6] [%],Percent Effect (Homo sapiens) [%],Percent Effect [7] [%],Percent Effect [8] [%],Percent Effect [9] [%]
CN(Cc1cccc(F)c1)S(=O)(=O)N1CCOCC1,-1.93,7.89,1.93,-0.448,-0.876,-1.18,24.4,9.7,2.13,13,-6.29
CCn1ncc2c1C(COCC1CC1)CN(S(=O)(=O)N(C)C)C2 (configuration not stated),0.0926,19.2,-8.78,10.2,2.78,-0.798,10.4,9.33,9.38,18.5,-8.61
Cc1cc(C(=O)N2CCCCC2C)ccc1NCC(=O)N1CCOCC1 (configuration not stated),-3.46,18.2,9.95,-0.936,8.8,5.69,15.5,29.1,-2.91,24.4,-5.86
COc1ccc(C(=O)N2CCCCC2Cn2cccn2)c(F)c1 (configuration not stated),-1.68,15.6,2.24,6.84,1.5,-1.42,13.7,-14.3,6.8,14.6,-9.15
CN(CC1COc2ccccc2O1)C(=O)NCCCn1ccnc1 (configuration not stated),-1.25,0,12.1,-8.39,-4.7,-3.06,-0.835,27.3,-3.43,-7.32,7.75
O=C(CCC1CCCO1)NCc1ccnc(-n2cccn2)c1 (configuration not stated),-7.06,13.2,2.95,-9.63,-7.38,-1.44,5.33,10.6,0.493,11.1,-5.06
CC(=O)N1CCCCC1c1nc2c(c(N3CCCCC3)n1)CN(C)CC2 (configuration not stated),0.622,-9.46,2.5,0.77,1.38,-3.48,23.4,11.2,15.1,14.3,-9.65
O=C(c1ccc(=O)[nH]n1)N1CC(c2nc(Cc3ccccc3)no2)C1,-2.52,8.22,-1.62,7.99,3.33,20.9,14.4,0.0834,6.45,20,-5.6
CCC(CC)C(CNC(=O)Nc1ccc(C)cc1)N1CCOCC1 (configuration not stated),-3.76,22.8,-8.69,-4.59,4.63,-0.76,3.52,5.24,-25.1,21.5,-8.39
CN1CCCC(CNC(=O)N2CCN(Cc3ccon3)CC2)C1 (configuration not stated),-5.29,2.67,-3.4,1.23,3.02,-1.04,1.74,5.23,4.92,8.64,-5.38
Cc1csc(N2CCN(C(=O)CCNc3ncccn3)CC2)n1,-4.07,16.2,-2.35,-1.96,1.42,-6.41,5.04,14.1,-61.6,16.1,-9.84
CCSCCNC(=O)C(c1cccc(F)c1)N(C)C (configuration not stated),-5.79,8.11,-0.968,-3.42,-4.44,-0.952,13.8,20.7,6.88,7.32,-3.55
O=S(=O)(C1CC1)N1CCC2(COCc3cnc(N4CCOCC4)nc32)C1 (configuration not stated),1.84,14.7,1.88,-4.21,-2.55,-6.16,9.61,13.3,1.06,5.13,-7.85
NC(=O)c1ccc(CN2CCCC(O)C2)cc1 (configuration not stated),-2.93,13.5,-3.22,-5.21,4.69,37.5,17.2,0.641,5.94,15.8,-0.618
Cc1cc(C2CCCN(C(=O)c3cnn(C)c3)C2)ccn1 (configuration not stated),-5.39,9.46,10.9,0.0727,5.93,-0.696,12.3,-13.7,8.6,11.7,-9.36
Cc1ccc(C(=O)N2Cc3ccccc3C2)cc1N1CCNC1=O,-6.25,2.67,0.516,9.14,7.89,-3.12,16.2,-13.9,7.1,13.6,-6.92
CC(C)N(C)Cc1nnc2n1CCN(Cc1ccncc1)CC2,-1.23,8,2.82,-4.03,-3.67,-54.7,2.73,1.94,-2.08,5,-6.5
Cc1cnc(N2CCCC3(CCN(Cc4csc(C)n4)C3=O)C2)nc1 (configuration not stated),-1.53,10.7,2.83,3.4,0.965,-54.3,5.64,-4.88,4.17,20,-8.92
Cc1c[nH]c(CN(C)c2nc(C3CCCC3)nc3c2cnn3C)n1,-3.47,1.39,3.98,-7.75,-3.01,2.21,3.68,-3.43,0,2.56,-2.96
O=C(COC[C@H]1CC[C@H]2[C@H](CCN2c2ncccn2)O1)N1CCCC1,-2.35,24.7,-1.6,1.45,0,-1.2,7.62,13.1,5.21,13.6,-1.93
Cc1ccccc1-n1ncc(C(=O)N2CCCC2c2cnn(C)c2)c1C (configuration not stated),-1.92,10.8,-5.91,-5.79,7.71,-0.924,5.57,-8.29,3.96,18.3,-5.96
CN(C)CCNC(=O)c1cnc2c(c1)nc(-c1ccccc1Cl)n2C,-0.258,8.11,-1.84,30.9,3.81,1.74,9.36,17.4,7.53,16.1,-5.45
